KLK7 zymogen act: proKLK7 zymogen activators, primary screen, biochemical, fluorescence intensity. 370,000 compounds, 0.9% hits. Kallikrein-7 (Homo sapiens), P49862. activation, % at 7 µM. purified proKLK7, EDANS-DABCYL substrate fluorescence; 100% is mature enzyme control, 0% vehicle;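 active = activation above the mean of all tested compounds plus 3 SD, computed per campaign excluding outliers beyond control limits, cut at about 13% in these data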
ADAM10 inh: human ADAM10 inhibitors, primary screen, biochemical, QFRET, HTS; 370,000 compounds, 0.62% hits; Disintegrin and metalloproteinase domain-containing protein 10 (Homo sapiens), O14672; recombinant ADAM10, EDANS/DABCYL FRET peptide cleavage, 3 h; inhibition, % at 7 µM; AID 720582, 2013;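 active = inhibition above a per-campaign cutoff equal to the mean of compounds falling between control-based bounds plus 3 SD, cut at about 20% in these data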;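 also: 0% = DMSO wells while the 100% control is not disclosed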
ADAM17 inh: ADAM17 inhibitors, primary screen, biochemical, QFRET; 370,000 compounds, 0.83% hits; Disintegrin and metalloproteinase domain-containing protein 17 (Homo sapiens), P78536; AID 720648, 2013; recombinant ADAM17, EDANS/DABCYL FRET peptide cleavage; inhibition, % at 6.95 µM;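 active = inhibition above the mean of compounds lying between control limits plus 3 SD, set per campaign, cut at about 8.5% in these data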;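 also: 0% = DMSO-only wells as the low control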
Target sequence (P78536 215-824 limits assumed): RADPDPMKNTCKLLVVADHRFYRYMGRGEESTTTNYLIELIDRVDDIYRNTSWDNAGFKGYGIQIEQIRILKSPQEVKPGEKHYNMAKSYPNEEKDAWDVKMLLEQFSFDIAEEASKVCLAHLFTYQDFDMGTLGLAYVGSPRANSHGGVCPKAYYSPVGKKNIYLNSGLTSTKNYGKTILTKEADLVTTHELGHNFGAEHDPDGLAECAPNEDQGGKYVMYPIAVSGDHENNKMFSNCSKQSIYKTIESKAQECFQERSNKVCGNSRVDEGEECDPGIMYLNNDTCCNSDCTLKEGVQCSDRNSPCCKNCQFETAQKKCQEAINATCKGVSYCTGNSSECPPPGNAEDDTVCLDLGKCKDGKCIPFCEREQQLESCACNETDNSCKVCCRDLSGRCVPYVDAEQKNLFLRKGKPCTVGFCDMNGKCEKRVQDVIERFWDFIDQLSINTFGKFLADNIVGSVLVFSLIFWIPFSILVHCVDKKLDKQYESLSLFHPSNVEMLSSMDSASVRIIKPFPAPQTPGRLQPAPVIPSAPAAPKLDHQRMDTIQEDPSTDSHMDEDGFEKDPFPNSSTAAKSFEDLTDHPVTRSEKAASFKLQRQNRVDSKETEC
V-ATPase pH: regulators of yeast V-ATPase proton pumping, primary screen, pHLuorin cytosolic pH fluorescence; AID 504577, 2011; response, % at 10 µM; 350,000 compounds, 0.37% hits; S. cerevisiae; in the data active = response mostly above about 7.3%, no sharp cut-off; inactive = mostly below about 5.4%; also: actives read high
proKLK7 act conf: proKLK7 zymogen activators, confirmation, biochemical, fluorescence intensity, triplicate; activation, % at 7 µM; AID 686949, 2013; purified proKLK7, EDANS-DABCYL substrate fluorescence; scaled: vehicle 0, mature enzyme 100; shares compounds with KLK7 zymogen act; 3,200 compounds, 68% hits;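 active = activation, as change over the incubation, above the mean of all tested compounds plus 3 SD, cut at about 13% in these data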
EDANS interfere: EDANS-DABCYL substrate optical interference, artefact control for kallikrein-7 zymogen activator project, biochemical, fluorescence intensity, high throughput | activation, % at 7 µM | no enzyme, 4 h; solvent 0%, active enzyme control 100% | shares compounds with KLK7 zymogen act | 3,200 compounds, 80% hits;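 active = activation above the all-compound mean plus 3 SD, ignoring values outside control-based bounds, cut at about 4.8% in these data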;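 also: value is the 4 h activation minus the activation read at time zero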
EDANS interf: optically interferes with EDANS-DABCYL fluorescence, kallikrein-7 activator counter-screen. EC50, µM. AID 720493. shares compounds with KLK7 zymogen act. EDANS-DABCYL peptide fluorescence interference, no enzyme. 250 compounds, 20% hits;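 active = compounds that raise the fluorescence signal in this interference counterscreen, with EC50 at or below 10 µM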;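 also: intact quenched peptide substrate alone read at 355 nm excitation and 520 nm emission; signal is fluorescence gain from T0 to T4 after four hours at room temperature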
* marks the source's active call; other numbers are inactive results; i = inactive; . = no result given. An excerpt weighted towards active compounds, which were near 2.3% of everything screened.

SMILES	KLK7 zymogen act	ADAM10 inh	ADAM17 inh	V-ATPase pH	proKLK7 act conf	EDANS interfere	others
O=C(OCC(=O)N1CCN(C(=O)COC(=O)c2ccccc2NCCO)CC1)c1ccccc1NCCO	57.2*	i	i	-0.2	-30.0	-30.9
CSc1ccc(/C=C/C(=O)N2CCCN(C)CC2)cc1	16.9*	-302.4	-102.6	-2.4	3.3	5.9*
COCCOC(=O)C1=C(C)NC2=C(C(=O)CC(C)(C)C2)C1c1cccnc1 (stereo unspecified)	18.0*	i	-214.6	-1.6	38.6*	34.3*
O=C(NCCO)Nc1ccc2nsnc2c1	21.9*	i	-150.0	-1.0	39.8*	40.7*
COc1ccc(-n2c(SCc3ccc([N+](=O)[O-])cc3)nnc2-c2ccco2)cc1	0.6	0.1	-2.2	.	.	.
C[C@@H]1NS(=O)(=O)c2ccc(F)cc2O[C@@H]1c1ccccc1	0.4	-0.2	2.7	.	.	.
CN(C)Cc1ccccc1-c1cccc2nccn12	19.3*	-331.2	-85.6	.	1.8	3.4
COc1ccc(CNS(=O)(=O)CC2NCc3cc(OC)ccc32)cc1 (stereo unspecified)	-1.1	-36.4	-11.7	.	.	.
COc1ccc(-c2nc(C)ncc2N=Nc2ccccc2)cc1	0.3	4.0	0.0	-0.6	.	.
C[C@H]1CN([C@@H](C)CO)C(=O)CCCn2cc(nn2)CO[C@@H]1CN(C)C(=O)c1ccccc1	0.0	-6.2	-4.3	.	.	.
CCN(CC)C(=O)CSc1nnc(-c2ccc(C(C)(C)C)cc2)n1Cc1ccco1	0.0	-1.2	1.6	.	.	.
CCOC(=O)C1CCN(S(=O)(=O)c2cccc(-c3cn4cccnc4n3)c2)CC1	27.2*	i	i	1.9	26.1*	-15.5	EDANS interf=>69.5
O=C(O)c1cc2c(s1)-c1ccccc1OC2	34.1*	i	i	-1.1	77.0*	72.7*
CC(OC(=O)c1ccccc1NCCO)C(=O)NC1CCCCC1C (stereo unspecified)	20.9*	i	-426.9	-6.4	18.9*	21.2*
CC(=NN1CCN(c2ccccn2)CC1)c1ccccc1O	1.1	-7.5	-2.5	.	.	.
CCn1c2ccccc2c2cc(C=NNC(=O)c3cc(-c4ccc(OC)cc4)n[nH]3)ccc21	50.3*	-186.5	-35.4	.	-13.1	-32.5
Cc1cc(C)cc(NC2=NCC(=O)N2Cc2ccccc2)c1	0.5	-3.0	-3.1	5.8	.	.
COC(=O)COc1ccc(C)cc1-n1nc2ccccc2n1	0.8	-5.1	-5.5	2.2	.	.
CCCCOCCCNC(=O)C[C@@H]1C(=O)N(CCc2ccc(Cl)cc2)C2=CCCC[C@]21C(=O)OCC	-0.2	7.8	3.3	.	.	.
CC(C)NC[C@@H](O)c1ccc(O)c(O)c1	32.6*	-16.5	-7.5	0.7	50.5*	48.8*
CCOC(=O)C1=CN(C)C=C(C(=O)OCC)C1c1ccsc1	28.8*	i	i	0.2	-33.6	-28.0
Cc1ccc(C)c(C2NC(=O)c3ccccc3N2)c1 (stereo unspecified)	36.2*	i	-398.3	-1.4	23.6*	20.6*
Cc1cccn2c(=O)c3cc(C(=O)N(C)C)n(C)c3nc12	25.5*	i	-235.6	4.9	27.4*	28.7*
Cc1cnn(CCC(=O)NNC(=S)Nc2cccc(Cl)c2)c1	0.7	9.7	6.7	-3.3	.	.
CCN1C=C(C(=O)OC)C(c2cccc(C)c2)C(C(=O)OC)=C1	40.2*	i	i	-2.6	-53.7	-50.8
C/C(=N\O)C(C)(C)Nc1cccc(F)c1	-0.2	10.8	0.7	1.9	.	.
COc1cc(Nc2cc(C)n(-c3ccc(Cl)c(OC)c3)c(=O)c2)ccc1Cl	-10.9	-143.6	-51.9	.	.	.
CC/C=C\[C@H](O)[C@H](O)C1=C(C)C(=O)[C@]2(O1)C(=O)N[C@@](OC)(C(=O)c1ccccc1)[C@@H]2O	0.3	-6.5	-5.7	.	.	.
CCCn1c(NCc2ccccc2NS(=O)(=O)c2ccc(C)cc2)nc2ccccc21	0.5	3.5	-1.3	3.4	.	.

Screens from PubChem.
